# In article PMC7862700, “An all-to-all approach to the identification of sequence-specific readers for epigenetic DNA modifications on cytosine”:
# Experiments:
# Assay in all cases: DAPPL (digital affinity profiling via proximity ligation, sequencing); 10 mM Tris-HCl pH 7.5, 50 mM NaCl, 1 mM DTT, 4% glycerol, room temperature, 30 min; GST-TFs on glutathione beads, 16-mer random dsDNA library, 0.1% formaldehyde crosslink after washing; high values mean tight binding
# FEV = molecular target: T1, FEV (Homo sapiens, UniProt Q99581 1-238); settings: protein: recombinant; tags: N-terminal GST; dsDNA, one strand shown
# T1 sequence: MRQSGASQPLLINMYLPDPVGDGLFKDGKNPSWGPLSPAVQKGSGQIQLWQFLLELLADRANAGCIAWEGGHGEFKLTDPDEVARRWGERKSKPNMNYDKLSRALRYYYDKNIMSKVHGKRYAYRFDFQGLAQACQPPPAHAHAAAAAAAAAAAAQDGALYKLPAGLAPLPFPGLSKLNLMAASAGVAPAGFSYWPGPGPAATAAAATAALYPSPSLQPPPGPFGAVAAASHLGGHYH
# Procedure, shortened: (§1)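 Human transcription factors were made in yeast as GST fusions, captured on glutathione beads and barcoded with DNA. With a tag-only sample included, the pool was incubated with 200 nmole of a random double-stranded 16-mer DNA library in Tris/NaCl/DTT/glycerol buffer at room temperature for 30 min, then crosslinked with 0.1% formaldehyde after washing, ligated by proximity, amplified and sequenced. For binding signal, each hexamer's read frequency for a factor is divided by its frequency for the tag-only sample.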
# ETV5 = ETV5 (Homo sapiens, UniProt P41161 1-510); settings: protein: recombinant; tags: N-terminal GST; dsDNA, one strand shown
# Chain of ETV5 (P41161 whole entry): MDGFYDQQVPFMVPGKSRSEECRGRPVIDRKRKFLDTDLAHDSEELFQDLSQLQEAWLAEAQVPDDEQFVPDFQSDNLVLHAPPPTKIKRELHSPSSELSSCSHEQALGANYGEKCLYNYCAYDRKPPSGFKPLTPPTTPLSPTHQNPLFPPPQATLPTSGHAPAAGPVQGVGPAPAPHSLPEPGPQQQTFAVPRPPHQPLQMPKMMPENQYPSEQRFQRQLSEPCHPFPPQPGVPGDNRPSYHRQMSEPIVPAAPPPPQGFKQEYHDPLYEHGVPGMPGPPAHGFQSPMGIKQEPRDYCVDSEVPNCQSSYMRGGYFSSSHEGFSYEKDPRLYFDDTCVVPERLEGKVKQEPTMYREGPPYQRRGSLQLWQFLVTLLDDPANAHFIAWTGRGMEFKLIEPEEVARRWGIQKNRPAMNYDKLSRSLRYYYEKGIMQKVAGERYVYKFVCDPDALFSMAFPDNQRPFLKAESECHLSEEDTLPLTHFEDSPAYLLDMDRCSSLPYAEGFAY
# Procedure, shortened: as §1
# HSF1 = HSF1 (Homo sapiens, UniProt Q00613 1-529); settings: protein: recombinant; tags: N-terminal GST; chain copies: 3; dsDNA, one strand shown
# Chain of HSF1 (Q00613 whole entry): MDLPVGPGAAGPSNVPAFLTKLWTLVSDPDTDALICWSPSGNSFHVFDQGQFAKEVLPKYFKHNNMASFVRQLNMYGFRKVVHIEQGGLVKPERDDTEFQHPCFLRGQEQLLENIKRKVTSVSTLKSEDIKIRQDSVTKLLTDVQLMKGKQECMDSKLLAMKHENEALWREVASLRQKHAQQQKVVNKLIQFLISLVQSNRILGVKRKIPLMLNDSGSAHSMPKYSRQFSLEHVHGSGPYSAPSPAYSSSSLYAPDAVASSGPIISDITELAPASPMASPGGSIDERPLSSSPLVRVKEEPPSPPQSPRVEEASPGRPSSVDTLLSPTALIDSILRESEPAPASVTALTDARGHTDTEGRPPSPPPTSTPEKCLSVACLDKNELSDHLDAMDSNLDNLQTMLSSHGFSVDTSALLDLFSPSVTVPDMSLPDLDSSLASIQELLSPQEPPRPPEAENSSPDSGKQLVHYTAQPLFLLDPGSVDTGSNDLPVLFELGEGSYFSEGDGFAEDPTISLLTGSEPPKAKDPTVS
# Procedure, shortened: as §1
# SPIC = molecular target: T2, SPIC (Homo sapiens, UniProt Q8N5J4 1-248); settings: protein: recombinant; tags: N-terminal GST; dsDNA, one strand shown
# T2 sequence: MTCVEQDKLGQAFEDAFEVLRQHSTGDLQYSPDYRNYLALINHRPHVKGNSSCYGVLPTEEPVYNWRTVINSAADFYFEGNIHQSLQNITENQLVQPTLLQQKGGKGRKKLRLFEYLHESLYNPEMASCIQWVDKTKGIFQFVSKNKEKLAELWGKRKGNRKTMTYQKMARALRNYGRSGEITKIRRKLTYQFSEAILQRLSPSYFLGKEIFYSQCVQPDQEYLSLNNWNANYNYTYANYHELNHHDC
# Procedure, shortened: as §1
# ELF4 = ELF4 (Homo sapiens, UniProt Q99607 1-663); settings: protein: recombinant; tags: N-terminal GST; dsDNA, one strand shown
# Chain of ELF4 (Q99607 whole entry): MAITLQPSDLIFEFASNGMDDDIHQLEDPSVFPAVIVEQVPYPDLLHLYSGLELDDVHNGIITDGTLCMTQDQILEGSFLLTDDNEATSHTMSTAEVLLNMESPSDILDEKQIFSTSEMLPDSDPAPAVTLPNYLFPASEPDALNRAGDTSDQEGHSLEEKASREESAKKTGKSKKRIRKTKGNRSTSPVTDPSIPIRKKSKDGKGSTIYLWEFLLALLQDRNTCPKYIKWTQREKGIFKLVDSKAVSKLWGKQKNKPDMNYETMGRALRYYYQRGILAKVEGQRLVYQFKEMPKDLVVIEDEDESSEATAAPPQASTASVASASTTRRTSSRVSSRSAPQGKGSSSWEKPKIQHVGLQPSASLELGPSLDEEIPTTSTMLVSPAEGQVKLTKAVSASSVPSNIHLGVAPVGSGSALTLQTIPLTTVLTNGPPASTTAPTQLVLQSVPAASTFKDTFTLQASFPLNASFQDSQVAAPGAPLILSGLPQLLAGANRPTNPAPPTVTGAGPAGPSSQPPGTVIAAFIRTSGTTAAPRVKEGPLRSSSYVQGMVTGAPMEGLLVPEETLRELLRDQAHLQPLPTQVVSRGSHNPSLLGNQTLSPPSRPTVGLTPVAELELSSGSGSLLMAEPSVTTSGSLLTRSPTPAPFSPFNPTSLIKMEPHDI
# Procedure, shortened: as §1
# ELK4 = molecular target: T3, ELK4 (Homo sapiens, UniProt P28324-2 1-405); settings: protein: recombinant; tags: N-terminal GST; dsDNA, one strand shown
# T3 sequence: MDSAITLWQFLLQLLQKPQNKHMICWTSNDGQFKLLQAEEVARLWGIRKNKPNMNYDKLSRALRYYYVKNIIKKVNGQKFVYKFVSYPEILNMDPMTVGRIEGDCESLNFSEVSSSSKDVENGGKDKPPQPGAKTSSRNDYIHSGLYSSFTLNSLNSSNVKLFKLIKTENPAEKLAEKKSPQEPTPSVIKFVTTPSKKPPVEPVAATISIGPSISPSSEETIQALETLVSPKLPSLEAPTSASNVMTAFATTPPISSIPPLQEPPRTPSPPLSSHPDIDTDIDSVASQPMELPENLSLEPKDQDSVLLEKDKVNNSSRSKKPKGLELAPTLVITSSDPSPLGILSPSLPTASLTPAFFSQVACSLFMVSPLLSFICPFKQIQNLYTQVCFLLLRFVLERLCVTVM
# Procedure, shortened: as §1
# ETV2 = molecular target: T4, ETV2 (Homo sapiens, UniProt O00321 1-342); settings: protein: recombinant; tags: N-terminal GST; dsDNA, one strand shown
# T4 sequence: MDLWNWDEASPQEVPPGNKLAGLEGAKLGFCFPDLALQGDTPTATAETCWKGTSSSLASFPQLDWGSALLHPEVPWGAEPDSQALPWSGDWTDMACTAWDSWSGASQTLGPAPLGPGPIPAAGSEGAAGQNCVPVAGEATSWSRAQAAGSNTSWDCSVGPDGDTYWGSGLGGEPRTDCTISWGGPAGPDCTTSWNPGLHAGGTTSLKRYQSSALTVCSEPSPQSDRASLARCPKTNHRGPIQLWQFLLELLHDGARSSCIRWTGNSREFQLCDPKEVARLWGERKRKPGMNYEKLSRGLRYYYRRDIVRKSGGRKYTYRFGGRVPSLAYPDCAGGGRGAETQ
# Procedure, shortened: as §1
# ELF3 = molecular target: T5, ELF3 (Homo sapiens, UniProt P78545 1-371); settings: protein: recombinant; tags: N-terminal GST; dsDNA, one strand shown
# T5 sequence: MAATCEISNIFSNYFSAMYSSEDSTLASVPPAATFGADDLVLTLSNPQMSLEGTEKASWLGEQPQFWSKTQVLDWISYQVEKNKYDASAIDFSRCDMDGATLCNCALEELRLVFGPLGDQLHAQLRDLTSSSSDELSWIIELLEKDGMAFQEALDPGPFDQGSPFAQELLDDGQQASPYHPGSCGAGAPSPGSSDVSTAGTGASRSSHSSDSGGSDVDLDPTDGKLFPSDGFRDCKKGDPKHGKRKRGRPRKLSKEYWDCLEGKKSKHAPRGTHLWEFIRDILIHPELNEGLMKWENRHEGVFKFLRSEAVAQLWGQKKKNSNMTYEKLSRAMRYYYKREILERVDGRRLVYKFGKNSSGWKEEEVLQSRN
# Procedure, shortened: as §1
# CRX = CRX (Homo sapiens, UniProt O43186 1-299); settings: protein: recombinant; tags: N-terminal GST; dsDNA, one strand shown
# Chain of CRX (O43186 whole entry): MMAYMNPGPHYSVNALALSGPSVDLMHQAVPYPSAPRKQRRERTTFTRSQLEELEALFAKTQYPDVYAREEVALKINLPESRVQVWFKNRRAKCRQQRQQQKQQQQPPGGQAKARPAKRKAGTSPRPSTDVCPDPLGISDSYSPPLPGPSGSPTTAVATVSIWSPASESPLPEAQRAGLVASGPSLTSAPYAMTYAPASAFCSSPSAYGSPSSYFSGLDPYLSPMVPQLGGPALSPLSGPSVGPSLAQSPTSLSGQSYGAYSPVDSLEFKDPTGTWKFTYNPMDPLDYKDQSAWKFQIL
# Procedure, shortened: as §1
sequence,measurement,setting,value
AACATA,binding signal,FEV,"1.2 fold enrichment (6-mer frequency, TF over GST control)"
same,binding signal,ETV5,"1.31 fold enrichment (6-mer frequency, TF over GST control)"
same,binding signal,HSF1,"1.36 fold enrichment (6-mer frequency, TF over GST control)"
same,binding signal,SPIC,"1.37 fold enrichment (6-mer frequency, TF over GST control)"
same,binding signal,ELF4,"1.3 fold enrichment (6-mer frequency, TF over GST control)"
same,binding signal,ELK4,"1.16 fold enrichment (6-mer frequency, TF over GST control)"
same,binding signal,ETV2,"1.38 fold enrichment (6-mer frequency, TF over GST control)"
same,binding signal,ELF3,"1.36 fold enrichment (6-mer frequency, TF over GST control)"
same,binding signal,CRX,"1.3 fold enrichment (6-mer frequency, TF over GST control)"
